# High-throughput results deposited in PubChem BioAssay by several laboratories.
# RecA splice inh – Mtb RecA intein splicing inhibition | cell-free RecA intein splicing, fluorescence | inhibition, % (no concentration beside the values) | 0.75% of 290,000 active; in the data active means inhibition above about 30%;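 further: 0% = vehicle wells and 100% = reference inhibitor control wells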
# Target sequence (P9WHJ3 whole entry, looked up, canonical isoform): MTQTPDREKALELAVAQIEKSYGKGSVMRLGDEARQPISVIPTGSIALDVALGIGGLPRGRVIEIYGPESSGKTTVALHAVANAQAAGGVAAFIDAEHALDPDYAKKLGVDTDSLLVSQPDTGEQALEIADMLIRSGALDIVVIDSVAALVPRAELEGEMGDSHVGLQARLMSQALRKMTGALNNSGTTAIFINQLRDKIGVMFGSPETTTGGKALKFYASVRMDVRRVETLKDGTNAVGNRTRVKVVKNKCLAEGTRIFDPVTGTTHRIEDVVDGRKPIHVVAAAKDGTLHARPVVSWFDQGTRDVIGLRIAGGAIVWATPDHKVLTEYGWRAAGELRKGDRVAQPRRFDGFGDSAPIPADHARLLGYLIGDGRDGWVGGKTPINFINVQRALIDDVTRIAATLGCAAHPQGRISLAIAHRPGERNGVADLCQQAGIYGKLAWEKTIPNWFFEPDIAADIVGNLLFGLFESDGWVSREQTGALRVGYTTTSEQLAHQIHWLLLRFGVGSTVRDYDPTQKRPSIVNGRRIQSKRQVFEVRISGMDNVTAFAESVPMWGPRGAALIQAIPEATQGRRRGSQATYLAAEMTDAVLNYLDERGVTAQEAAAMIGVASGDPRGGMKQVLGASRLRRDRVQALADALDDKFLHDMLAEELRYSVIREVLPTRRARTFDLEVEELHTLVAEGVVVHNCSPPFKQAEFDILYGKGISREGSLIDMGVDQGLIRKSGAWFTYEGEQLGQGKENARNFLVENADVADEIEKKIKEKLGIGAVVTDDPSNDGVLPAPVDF
# Sa RN4220 lethal – kills Staphylococcus aureus RN4220. AID 1259311. inhibition, % (concentration not given with the values). 0.33% of 330,000 active. S. aureus RN4220 growth, OD600, 16 h; in the data active means inhibition above about 85%;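 further: plate controls were untreated cells for no effect and reference antibiotic for full effect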
# ugtP null kill – kills S. aureus RN4220 lacking UgtP. S. aureus RN4220 ugtP deletion, OD600 growth, 16 h. growth inhibition, % (no concentration beside the values). 0.54% of 330,000 active; in the data active means growth inhibition above about 68%;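 further: plate controls were untreated wells for no effect and antibiotic for full effect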
# Mtb hypoxia inh – reduces hypoxia-regulated biosensor signal in M. tuberculosis | AID 1159583 | 0.1% of 300,000 active | M. tuberculosis hypoxia-regulated fluorescent reporter, fluorescence | fluorescence inhibition, % (no concentration beside the values); in the data active means fluorescence inhibition mostly above about 23%, no sharp cut-off; inactive means mostly below about 17%
# BJeLR viability – kills HRASV12-expressing BJeLR cells | BJeLR (HRASV12) viability, CellTiter-Glo ATP luminescence, 48 h | 0.17% of 300,000 active | inhibition, % (no concentration beside the values) | AID 1554; in the data active means inhibition above about 50%
# CCHF vOTU inh-1 – blocks the CCHF virus ovarian tumor domain protease | inhibition, % at 11.5 µM | AID 651958 | 0.55% of 370,000 active | CCHFV vOTU protease, Pep-AMC fluorescence; further: 0% = vehicle wells with enzyme and 100% = no enzyme wells
# CCHF vOTU inh-2 – CCHFV vOTU protease inhibition, confirmation | Recombinant CCHFV vOTU, Pep-AMC fluorescence | shares compounds with CCHF vOTU inh-1 | 17% of 1,900 active | inhibition, % at 11.5 µM
# The depositor's hits bear a star; . = not tested or not shown. Compounds with a hit are over-represented: about 1.6% of the library has one in this group of screens. Unless noted, no stated cut-off is given here; in the data, active means inhibition above about 30%; inactive means the rest.
SMILES,RecA splice inh,Sa RN4220 lethal,ugtP null kill,Mtb hypoxia inh,BJeLR viability,CCHF vOTU inh-1,CCHF vOTU inh-2
CC1=NNC(=O)C1CCC(=O)N/N=C(/C)c1ccc([N+](=O)[O-])cc1 (configuration not stated),-2,.,.,.,-11,30*,-17
COC(=O)C1=C(c2ccc(F)cc2OCc2ccccc2)CC2CCC1N2C(=O)NCc1ccccc1C(F)(F)F (configuration not stated),.,-2,7,15,.,.,.
COc1ccc(C(N)=NOC(=O)C=Cc2ccccc2)cc1,.,5,-1,-1,.,.,.
O=C(O)c1ccc(NC2=C/C(=N/S(=O)(=O)c3cccs3)c3ccccc3C2=O)cc1,.,.,.,.,.,110*,105*
Cc1sc2nc(CSc3nnc(Cc4cccs4)n3C3CCCCC3)[nH]c(=O)c2c1C,-6,1,0,.,-3,12,.
COc1ccccc1N(C(C)=O)C1=C(Cl)C(=O)c2ccccc2C1=O,.,.,.,.,.,91*,83*
Cc1cc(O)c(C(=O)/C=C/c2cccc([N+](=O)[O-])c2)c(=O)o1,-1,.,.,.,9,-5,.
O=C1C(Cl)=C(NCc2ccco2)C(=O)c2ccccc21,.,80,69,11,.,107*,81*
COC(=O)N/N=C1/C/C(=N\NC(=O)OC)c2ccccc21,23,.,.,.,4,89*,72*
O=C(O)C1=CC(c2ccc3c(c2)OCO3)CC(OCCCCO)O1 (configuration not stated),.,0,-3,-4,.,.,.
COc1ccc(NS(=O)(=O)c2cc(NC(=O)c3ccc(=O)[nH]n3)ccc2C)cc1,.,6,7,13,.,31*,-10
N#CCCN(C(=O)COC(=O)CCc1ccccc1)c1ccccc1,1,.,.,.,-1,6,.
CC1([N+](=O)[O-])COP(=O)(Nc2cccc(Cl)c2)OC1 (configuration not stated),.,.,.,.,.,38*,-18
CC1CN(C(C)C)C(=S)N(c2ccccc2)C1=O (configuration not stated),.,4,1,6,.,16,.
COC(=O)C1=C(c2ccc(F)cc2F)CC2CCC1N2C(=O)N1CCC(O)CC1 (configuration not stated),.,4,-3,2,.,.,.
Cc1ccccc1-c1cc(=O)c2c(O)cccc2o1,8,9,14,2,-7,35*,-2
CC(C)C1C=C(C(=O)O)OC(OCCCCO)C1 (configuration not stated),.,2,-2,8,.,.,.
CC1CCC(NC(=O)C(NS(=O)(=O)c2cccc3nsnc23)C(C)C)CC1 (configuration not stated),-8,4,6,4,-7,31*,-11
CCCN(CC(=O)Nc1ccccc1OC)C(=O)c1ccc2[nH]c3c(c2c1)CC(C)CC3 (configuration not stated),.,-3,-25,0,.,38*,10
S=C(Nc1ccc(Cl)cc1)Nc1cccc2cnccc12,6,-2,-16,1,15,58*,89*
COC(COC(N)=O)C1=C(N2CC2)C(=O)C(C)=C(N2CC2)C1=O (configuration not stated),.,.,.,.,.,32*,13
NCCCn1c(C(=O)c2ccc(Cl)cc2)c2ccc([N+](=O)[O-])cc2[n+]1[O-],3,31,21,23,1,11,.
Cc1cc(/C=C(\C#N)C(=O)Nc2ccccc2F)c(C)[nH]1,-19,5,7,-8,0,33*,-3
Cc1ccc(Cn2ccc(=O)c(OCc3c(Cl)cccc3Cl)c2C)cc1,10,0,4,68*,0,30*,7
CC1(C)OC2C(CO)OC(n3c(N4CCCCC4)nc4c(N)ncnc43)C2O1 (configuration not stated),.,5,6,8,.,.,.
SMILES,RecA splice inh,Sa RN4220 lethal,ugtP null kill,Mtb hypoxia inh,BJeLR viability,CCHF vOTU inh-1,CCHF vOTU inh-2
O=C1C2C3C=CC(c4ccccc4)(C2C(=O)N1c1cccc(Cl)c1)C1C(=O)N(c2cccc(Cl)c2)C(=O)C31 (configuration not stated),0,10,-16,12,5,38*,-13
C#CCOCCOCCOCCNc1nc(N2CCN(C(=O)C(C)n3cc(CCCN=C(N)N)nn3)CC2)nc(N2CCN(C(=O)C(C(C)O)n3cc(CCCCN)nn3)CC2)n1 (configuration not stated),.,3,-3,6,.,.,.
CCSC1=N/C(=C\c2ccccc2)C(=O)N1c1ccc(OC)cc1,-11,-1,16,-8,14,30*,-11
CCOC1OC(C(N)=O)=CC(c2ccc(Br)cc2)C1CCCO (configuration not stated),.,5,3,13,.,.,.
COC(=O)c1cccc(S(=O)(=O)N2CCOCC2)c1,-1,-2,-2,3,-11,-8,.
CCOC(=O)[C@]12CCC=C1N(Cc1ccco1)C(=O)[C@H](CC(=O)NCc1cccs1)C2,.,.,.,.,.,33*,-24
O=S1(=O)NC2c3ccccc3CC2O1 (configuration not stated),26,8,0,2,10,37*,-5
